Inconclusive results are not listed. Where a call stands in place of a potency, no number is given. Activity calls are given as the source filed them. Calls come from the whole dose curve; as a rule, active = well fitted curve in the direction sought with a large enough effect; inconclusive = small, poorly fitted or top-dose-only effect, or another doubt; inactive = no such curve, though single readings can be large; an effect the other way counts as inactive or inconclusive.
How the values were obtained:
[1] = Primary qHTS for inhibitors of nuclear receptor binding SET domain protein 2 (NSD2) in an isogenic RCH-ACV NSD2 p.E1099K mutant (9B) (AID 1645876); note: nearly all actives have a fitted effect of over 70% in size; note: potency is the fitted concentration of half-maximal effect
[2] = Primary qHTS for inhibitors of nuclear receptor binding SET domain protein 2 (NSD2) in an RCH-ACV wild type WT cells (2C) (AID 1645877); note: nearly all actives have a fitted effect of over 70% in size; note: potency is the fitted concentration of half-maximal effect
[3] = target: Catechol O-methyltransferase (Homo sapiens) (UniProt P21964); experiment: Confirmatory Screen for Target Class Profiling of Small Molecule Inhibitors of Methyltransferases (AID 1745852); conditions: MTase-Glo luminescence, SAH detection, recombinant enzyme; measured here: COMT max response; stronger effect = lower value
Catechol O-methyltransferase (Homo sapiens), sequence (P21964 whole entry, looked up): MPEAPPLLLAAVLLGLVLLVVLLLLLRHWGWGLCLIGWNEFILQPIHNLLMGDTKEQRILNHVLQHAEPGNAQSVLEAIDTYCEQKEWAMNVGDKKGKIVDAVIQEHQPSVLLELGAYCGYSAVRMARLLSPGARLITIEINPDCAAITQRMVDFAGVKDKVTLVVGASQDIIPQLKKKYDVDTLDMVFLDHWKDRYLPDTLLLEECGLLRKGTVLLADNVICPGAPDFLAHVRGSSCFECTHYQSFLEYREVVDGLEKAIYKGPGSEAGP

[4] = target: Guanidinoacetate N-methyltransferase (Homo sapiens) (UniProt Q14353); experiment: as above; conditions: activity change, negative = inhibition: at 57.3 µM (top of the series) unless noted
[5] = target: Nicotinamide N-methyltransferase (Homo sapiens) (UniProt P40261); experiment: as above; conditions: MTase-Glo luminescence, SAH detection, recombinant enzyme; measured here: NNMT max response; stronger effect = lower value
Nicotinamide N-methyltransferase (Homo sapiens), sequence (P40261 whole entry, looked up): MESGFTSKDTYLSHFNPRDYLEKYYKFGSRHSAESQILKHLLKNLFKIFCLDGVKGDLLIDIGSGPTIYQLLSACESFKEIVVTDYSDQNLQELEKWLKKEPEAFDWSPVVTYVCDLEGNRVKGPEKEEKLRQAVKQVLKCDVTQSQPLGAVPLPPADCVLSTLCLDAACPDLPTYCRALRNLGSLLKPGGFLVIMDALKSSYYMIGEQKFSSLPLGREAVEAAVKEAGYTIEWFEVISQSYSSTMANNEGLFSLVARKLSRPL

[6] = target: Phenylethanolamine N-methyltransferase (Homo sapiens) (UniProt P11086); experiment: as above; conditions: MTase-Glo luminescence, SAH detection, recombinant enzyme; measured here: PNMT max response; stronger effect = lower value
Phenylethanolamine N-methyltransferase (Homo sapiens), sequence (P11086 whole entry, looked up): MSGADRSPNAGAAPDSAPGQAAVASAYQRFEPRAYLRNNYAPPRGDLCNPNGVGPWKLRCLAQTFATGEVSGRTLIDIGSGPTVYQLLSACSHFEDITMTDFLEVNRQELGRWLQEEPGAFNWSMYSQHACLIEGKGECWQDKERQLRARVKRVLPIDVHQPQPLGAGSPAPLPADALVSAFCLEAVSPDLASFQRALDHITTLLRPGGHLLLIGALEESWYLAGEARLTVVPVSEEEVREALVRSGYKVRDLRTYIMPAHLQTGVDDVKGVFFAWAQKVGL

For CC1(C)C=CN2C(=O)C3=CCCN3C(=O)[C@@H]2C[C@@]12Nc1ccccc1C2=O, which Potency [1] is on record?
The Potency was “inactive”.

What about the Potency [2] of the same compound?
Its Potency is “inactive”.

What does the source list for CCc1c(C)nc2c(-c3cnn(-c4cc(CO)ccn4)c3)c[nH]n2c1=O?
Potency [1]: inactive; Potency [2]: inactive

For CS(=O)(=O)c1ccc(-c2nnc(/C=C/c3nnc(-c4ccc(C#N)cc4)o3)n2-c2ccccc2Cl)nc1, which Potency [1] is on record?
The Potency was “inactive”.

And the Potency [2]?
Its Potency is “inactive”.

Which Potency [1] does the source give for CC(=O)N[C@@H](C(=O)O[C@H]1CCC(C)(C)[C@@H]2CCC3=C(COC3=O)[C@@]12C)C(C)C here?
The Potency was “inactive”.

What about the Potency [2] of the same compound?
Its Potency is “inactive”.

Which Potency [1] does the source give for COC(=O)CCC(=O)OC[C@]1(C)CCC[C@@]2(C)C3CC[C@]4(C)C=CC3(CCC12)C4 (stereo partly specified) here?
Its Potency is “inactive”.

And the Potency [2]?
Its Potency is “inactive”.

Which Potency [1] does the source give for O=C(O)/C=C/c1ccc(-c2ccc(O)c(C34CC5CC(CC(C5)C3)C4)c2)cc1 here?
Its Potency is 325 nM (active).

And the Potency [2]?
Its Potency is 145 nM (active).

What about the activity [3] of the same compound?
Its activity is 0.235%.

And the activity change, negative = inhibition [4]?
The activity change, negative = inhibition was 1.42%.

What about the activity [5] of the same compound?
The activity was -84%.

What about the activity [6] of the same compound?
The activity was -0.0074%.

Which results are given for Cc1c2cc(c(C(=O)O)c1C)OC1OC(C(O)C(O)C1O)C(O)C(O)C1OC(O2)C(O)C(O)C1O (stereo unspecified)?
Potency [1]: inactive; Potency [2]: inactive

For C=C1C(OC(=O)/C(C)=C\C)[C@@]23CCC4[C@@](C)(CCC[C@@]4(C)C(=O)O)C2CC[C@H]1C3OC(C)=O (stereo partly specified), which Potency [1] is on record?
The Potency was “inactive”.

And the Potency [2]?
Its Potency is “inactive”.

What does the source list for CC(C)=CCC/C(C)=C/CC/C(C)=C/COC1OC(COC2OCC(OC3OCC(O)C(O)C3O)C(O)C2O)C(O)C(OC2OC(C)C(OC3OC(C)C(OC4OCC(OC5OC(C)C(O)C(O)C5O)C(O)C4O)C(O)C3O)C(O)C2O)C1O (stereo unspecified)?
outcome [1]: inactive [at 9.23 µM]; outcome [2]: inactive [at 9.23 µM]

What does the source list for COC1CC(OC2CCC3(C)C(=CCC4C3C(OC(C)=O)C(OC(=O)/C=C/c3ccccc3)C3(C)C(C(C)O)CCC43O)C2)OC(C)C1OC1CC(OC)C(OC2OC(C)C(OC3OC(CO)C(O)C(O)C3O)C(OC)C2O)C(C)O1 (stereo unspecified)?
activity change, negative = viability loss [1]: -12.2% [at 9.23 µM] (inactive); activity change, negative = cell killing [2]: -17.6% [at 9.23 µM] (inactive)

For COc1c2c(c(C)c3c1C(=O)OC3)OC1(C)CC(O)C34OC(OC)(OC3(C)C)C(O)CC4(C)C1C2 (stereo unspecified), which Potency [1] is on record?
Its Potency is “inactive”.

With OC[C@H]1O[C@@H](Oc2cc(O)c3c(c2)O[C@@H](c2ccc(O)cc2)[C@H](O)C3)[C@H](O)[C@@H](O)[C@@H]1O as the compound, how does the Potency [1] read?
The Potency was “inactive”.

What about the Potency [2] of the same compound?
Its Potency is “inactive”.

Which results are given for COc1c(C)c(OCC(O)C(C)(C)O)cc2c1COC2=O (stereo unspecified)?
Potency [1]: inactive; Potency [2]: inactive

Which results are given for C=C1CCC2C(C)(COC(C)=O)CCCC2(C)C1CCC(C)CC(=O)O (stereo unspecified)?
Potency [1]: inactive; Potency [2]: inactive

Which Potency [1] does the source give for C=C1C(=O)O[C@@H]2[C@H]1CCC(C)=C1CCC(=O)O[C@]12C here?
The Potency was 9160 nM (active).

And the Potency [2]?
Its Potency is 4090 nM (active).

With CC1=C(COC2OC(CO)C(O)C(O)C2O)C(C(CO)C(=O)O)CC1 (stereo unspecified) as the compound, how does the Potency [1] read?
The Potency was “inactive”.

What about the Potency [2] of the same compound?
The Potency was “inactive”.

Which results are given for COC(=O)C1=CO[C@@H](O[C@@H]2O[C@H](CO)[C@@H](O)[C@H](O)[C@H]2O)[C@H]2[C@@H]1CC(OC)O[C@@H]2C (stereo partly specified)?
Potency [1]: inactive; Potency [2]: inactive; activity [3]: -63.3%; activity change, negative = inhibition [4]: -2.71% [at 29.8 µM]; activity [5]: -1.72%; activity [6]: -2.32%

Which results are given for C=C(C)C1Cc2cc(C(=O)OC3OC(CO)C(O)C(O)C3O)ccc2O1 (stereo unspecified)?
Potency [1]: inactive; Potency [2]: inactive; activity [3]: -58%; activity change, negative = inhibition [4]: -3.06%; activity [5]: -2.77%; activity [6]: -3.74%

Which results are given for C=C1C(=O)O[C@H](CCC)[C@H]1C(=O)O?
Potency [1]: inactive; Potency [2]: inactive

Which results are given for C[C@H](CCC(=O)O)[C@H]1CC[C@H]2[C@@H]3C[C@H](O)[C@@H]4C[C@H](O)CC[C@]4(C)[C@H]3CC[C@]12C?
Potency [1]: inactive; Potency [2]: inactive

— PubChem BioAssay (NCATS)
